Source: PubChem BioAssay (NCI)
About 79,000 compounds went through this panel and 15% of them were active in at least one assay; those are over-represented in the sample as a whole. Active and inactive are the calls of the source. Rule as the data show it: active = growth inhibition above about 70%; inactive = the rest.

Legend:
[1] = NCI Yeast Anticancer Drug Screen. Data for the mec2-1 strain (AID 157); details: S. cerevisiae mec2-1 strain, active compounds read high
How it was run: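 Readout is yeast growth inhibition, normalised to vehicle-treated controls, in the mec2-1 strain exposed to compound.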

[2] = NCI Yeast Anticancer Drug Screen. Data for the rad14 strain (AID 159);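 also: 0% = growth of vehicle-treated control cultures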; details: S. cerevisiae rad14 strain growth inhibition, active compounds read high
How it was run: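 Readout: yeast growth inhibition, referenced to vehicle-only cultures. Strain bears a defined alteration in DNA damage repair.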

[3] = NCI Yeast Anticancer Drug Screen. Data for the sgs1 mgt1 strain (AID 161);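 also: 0% = growth of cultures given vehicle only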; details: S. cerevisiae sgs1 mgt1 strain, active compounds read high
How it was run: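 This yeast growth screen uses a strain with defined DNA-repair lesions; compound-treated growth is compared with vehicle-treated growth.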

[4] = NCI Yeast Anticancer Drug Screen. Data for the CLN2oe strain (AID 163);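 also: 0% = growth of vehicle-only control cultures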; details: S. cerevisiae CLN2oe strain, active compounds read high
How it was run: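 Values reflect how much compound exposure reduced yeast growth, referenced to vehicle-exposed cells. Assay organism is a strain with a defined genetic change affecting cell-cycle control.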

[5] = NCI Yeast Anticancer Drug Screen. Data for the cln2 rad14 strain (AID 165);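 also: 0% = growth equal to vehicle treated cultures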; details: S. cerevisiae cln2 rad14 strain, active compounds read high
How it was run: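 Relative to vehicle controls, growth inhibition of compound-treated cln2 rad14 yeast was recorded.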

[6] = NCI Yeast Anticancer Drug Screen. Data for the bub3 strain (AID 167); details: S. cerevisiae bub3 mutant strain, active compounds read high
How it was run: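 Part of a panel of yeast mutants defective in DNA damage repair or cell cycle regulation. Each strain is grown with compound, and inhibition is calculated relative to solvent-treated cultures.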

[7] = NCI Yeast Anticancer Drug Screen. Data for the wt2 strain (AID 169);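 also: 0% = growth of vehicle-treated yeast cultures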; details: S. cerevisiae wt2 strain growth inhibition, active compounds read high
How it was run: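 Values express reduction in yeast growth under compound treatment, referenced to vehicle-treated cells.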

[8] = NCI Yeast Anticancer Drug Screen. Data for the mlh1 strain (AID 171);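 also: 0% = growth of vehicle-treated control cultures of the same strain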; details: S. cerevisiae mlh1 strain growth inhibition, active compounds read high
How it was run: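 Steps: expose the defined-mutant yeast strain to compound; expose a parallel culture to vehicle; measure growth; express compound effect as inhibition relative to the vehicle culture.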

[9] = NCI Yeast Anticancer Drug Screen. Data for the sgs1 strain (AID 173);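 also: 0% = growth of vehicle-only control cultures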; details: S. cerevisiae sgs1 mutant, active compounds read high
How it was run: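 Treat defined-mutant yeast with compound; measure growth; calculate inhibition relative to vehicle-treated cells.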

[10] = NCI Yeast Anticancer Drug Screen. Data for the mlh1 rad18 strain (AID 175); details: S. cerevisiae mlh1 rad18 strain growth inhibition, active compounds read high
How it was run: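 Test agents were incubated with a yeast strain of defined genotype (DNA damage repair defect). Inhibition of growth was derived by comparison with vehicle-exposed cultures.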

[11] = NCI Yeast Anticancer Drug Screen. Data for the rad18 strain (AID 177); details: S. cerevisiae rad18 mutant growth inhibition, active compounds read high
How it was run: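 A genetically defined yeast mutant impaired in DNA damage repair was treated with test compounds, then its growth was measured against cultures receiving vehicle alone.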

[12] = NCI Yeast Anticancer Drug Screen. Data for the rad52 strain (AID 147);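 also: 0% = growth of vehicle-treated control cultures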; details: S. cerevisiae rad52 mutant growth inhibition, active compounds read high
How it was run: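 Screen used a yeast mutant impaired in DNA repair. After compound exposure, growth was measured. Values reflect inhibition compared with vehicle-treated cells.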

[13] = NCI Yeast Anticancer Drug Screen. Data for the wt1 strain (AID 149);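 also: 0% = growth of vehicle-treated wt1 cultures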; details: S. cerevisiae wt1 strain (SPY 50644) growth inhibition, active compounds read high
How it was run: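 The wt1 strain was treated with compounds, and growth was compared with vehicle-treated cultures to give inhibition.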

[14] = NCI Yeast Anticancer Drug Screen. Data for the rad50EPP+ strain (AID 151);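 also: 0% = growth of vehicle-treated control cultures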; details: S. cerevisiae rad50 mutant strain, active compounds read high
How it was run: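 Exposing the rad50EPP+ strain to each compound, growth was compared with vehicle-only cultures to give inhibition.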

[15] = NCI Yeast Anticancer Drug Screen. Data for the mgt1 strain (AID 153); details: S. cerevisiae mgt1 mutant growth inhibition, active compounds read high
How it was run: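 Genetically defined yeast (mgt1) treated with compound; inhibition of growth expressed against vehicle-treated controls.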

[16] = NCI Yeast Anticancer Drug Screen. Data for the rad50 strain (AID 155);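 also: 0% = growth of vehicle-only cultures of the same strain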; details: S. cerevisiae rad50 strain growth inhibition, active compounds read high
How it was run: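 Cells are treated with compound, grown, and their growth is then scored against vehicle-only cultures of the same repair-deficient yeast strain.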

[17] = at 5.0 µM (retest, dose inferred, filed as 0.5)
[18] = at 50.0 µM (retest, dose inferred, filed as 5.0)

Measured: growth inhibition

Oc1ccc(O)c(Cc2ccccc2)c1
inactive: [1]; [17] -9% | [1]; [18] 68% | [2]; at 1.2 µM 17% | [2]; at 3.7 µM 34% | [3]; [17] -20% | [3]; [18] 68% | [4]; at 1.2 µM 3% | [4]; at 3.7 µM 28% | [4]; at 11.0 µM 40% | [5]; [17] -25% | [5]; [18] 47% | [6]; at 1.2 µM 8% | [6]; at 3.7 µM 25% | [6]; [17] -26% | [6]; at 11.0 µM 63% | [7]; at 1.2 µM -2% | [7]; at 3.7 µM 1% | [7]; at 11.0 µM 23% | [7]; at 33.0 µM 58% | [8]; at 1.2 µM 9% | [8]; at 3.7 µM 22% | [8]; at 11.0 µM 47% | [9]; at 1.2 µM 16% | [9]; at 3.7 µM 45% | [10]; [17] 36% | [11]; at 1.2 µM 27% | [11]; at 3.7 µM 52%
active: [1]; at 11.0 µM 75% | [1]; at 33.0 µM 100% | [1]; at 50.0 µM 84.3% | [1]; at 100.0 µM 100% | [2]; at 11.0 µM 73% | [2]; at 33.0 µM 98% | [2]; at 100.0 µM 99% | [3]; at 50.0 µM 92.5% | [4]; at 33.0 µM 72% | [4]; at 100.0 µM 98% | [5]; at 50.0 µM 97.4% | [6]; at 33.0 µM 97% | [6]; [18] 88% | [6]; at 50.0 µM 98.3% | [6]; at 100.0 µM 99% | [7]; at 100.0 µM 87% | [8]; at 33.0 µM 89% | [8]; at 100.0 µM 98% | [9]; at 11.0 µM 94% | [9]; at 33.0 µM 99% | [9]; at 100.0 µM 99% | [10]; [18] 95% | [10]; at 50.0 µM 98% | [11]; at 11.0 µM 87% | [11]; at 33.0 µM 97% | [11]; at 100.0 µM 99%

O=C(NO)Nc1cc(Cl)cc(Cl)c1
active: [12]; at 11.0 µM 99% | [12]; at 33.0 µM 99% | [12]; at 100.0 µM 97% | [13]; at 11.0 µM 80% | [13]; at 33.0 µM 99% | [13]; at 100.0 µM 98% | [14]; at 33.0 µM 88% | [14]; at 100.0 µM 86% | [15]; at 11.0 µM 100% | [15]; at 33.0 µM 99% | [15]; at 100.0 µM 98% | [16]; at 11.0 µM 99% | [16]; at 33.0 µM 99% | [16]; [18] 99% | [16]; at 50.0 µM 99.3% | [16]; at 100.0 µM 96% | [1]; at 11.0 µM 99% | [1]; at 33.0 µM 99% | [1]; [18] 99% | [1]; at 50.0 µM 99.2% | [1]; at 100.0 µM 98% | [2]; at 11.0 µM 99% | [2]; at 33.0 µM 98% | [2]; at 100.0 µM 98% | [3]; [18] 99% | [3]; at 50.0 µM 98.8% | [4]; at 11.0 µM 99% | [4]; at 33.0 µM 99% | [4]; at 100.0 µM 98% | [5]; [18] 99% | [5]; at 50.0 µM 99% | [6]; at 11.0 µM 99% | [6]; at 33.0 µM 99% | [6]; [18] 99% | [6]; at 50.0 µM 98.8% | [6]; at 100.0 µM 98% | [7]; at 11.0 µM 98% | [7]; at 33.0 µM 99% | [7]; at 100.0 µM 98% | [8]; at 11.0 µM 99% | [8]; at 33.0 µM 99% | [8]; at 100.0 µM 97% | [9]; at 11.0 µM 100% | [9]; at 33.0 µM 100% | [9]; at 100.0 µM 98% | [10]; [18] 99% | [10]; at 50.0 µM 99.3% | [11]; at 11.0 µM 99% | [11]; at 33.0 µM 99% | [11]; at 100.0 µM 98%
inactive: [12]; at 1.2 µM 7% | [12]; at 3.7 µM 39% | [13]; at 1.2 µM -3% | [13]; at 3.7 µM -3% | [14]; at 1.2 µM -4% | [14]; at 3.7 µM -4% | [14]; at 11.0 µM 19% | [15]; at 1.2 µM -3% | [15]; at 3.7 µM 16% | [16]; at 1.2 µM 7% | [16]; at 3.7 µM 50% | [16]; [17] 24% | [1]; at 1.2 µM -2% | [1]; at 3.7 µM 11% | [1]; [17] 0% | [2]; at 1.2 µM 8% | [2]; at 3.7 µM 20% | [3]; [17] 58% | [4]; at 1.2 µM 7% | [4]; at 3.7 µM 26% | [5]; [17] 21% | [6]; at 1.2 µM -2% | [6]; at 3.7 µM 10% | [6]; [17] -17% | [7]; at 1.2 µM -3% | [7]; at 3.7 µM 6% | [8]; at 1.2 µM 4% | [8]; at 3.7 µM 31% | [9]; at 1.2 µM -2% | [9]; at 3.7 µM 54% | [10]; [17] 64% | [11]; at 1.2 µM 3% | [11]; at 3.7 µM 34%

O=C1c2cccnc2C(=O)C2C3C=CC(C3)C12 (centres undefined)
active: [12]; at 11.0 µM 78% | [12]; at 33.0 µM 94% | [12]; at 100.0 µM 98% | [13]; at 33.0 µM 91% | [13]; at 100.0 µM 99% | [14]; at 3.7 µM 82% | [14]; at 11.0 µM 92% | [14]; at 33.0 µM 96% | [14]; at 100.0 µM 97% | [15]; at 33.0 µM 94% | [15]; at 100.0 µM 98% | [16]; at 3.7 µM 73% | [16]; at 11.0 µM 91% | [16]; at 33.0 µM 97% | [16]; [18] 96% | [16]; at 50.0 µM 99.4% | [16]; at 100.0 µM 94% | [1]; at 11.0 µM 87% | [1]; at 33.0 µM 98% | [1]; [18] 98% | [1]; at 50.0 µM 99.5% | [1]; at 100.0 µM 99% | [2]; at 11.0 µM 87% | [2]; at 33.0 µM 99% | [2]; at 100.0 µM 99% | [3]; [18] 98% | [3]; at 50.0 µM 99.2% | [4]; at 33.0 µM 75% | [4]; at 100.0 µM 97% | [5]; [18] 85% | [6]; at 11.0 µM 72% | [6]; at 33.0 µM 95% | [6]; [18] 98% | [6]; at 50.0 µM 98.4% | [6]; at 100.0 µM 99% | [7]; at 11.0 µM 78% | [7]; at 33.0 µM 97% | [7]; at 100.0 µM 99% | [8]; at 11.0 µM 92% | [8]; at 33.0 µM 98% | [8]; at 100.0 µM 99% | [9]; at 11.0 µM 75% | [9]; at 33.0 µM 93% | [9]; at 100.0 µM 98% | [10]; [17] 72% | [10]; [18] 98% | [10]; at 50.0 µM 99.2% | [11]; at 3.7 µM 76% | [11]; at 11.0 µM 91% | [11]; at 33.0 µM 96% | [11]; at 100.0 µM 97%
inactive: [12]; at 1.2 µM 12% | [12]; at 3.7 µM 35% | [13]; at 1.2 µM 16% | [13]; at 3.7 µM 20% | [13]; at 11.0 µM 43% | [14]; at 1.2 µM 30% | [15]; at 1.2 µM 12% | [15]; at 3.7 µM 32% | [15]; at 11.0 µM 65% | [16]; at 1.2 µM 31% | [16]; [17] 29% | [1]; at 1.2 µM 19% | [1]; at 3.7 µM 34% | [1]; [17] 37% | [2]; at 1.2 µM 20% | [2]; at 3.7 µM 44% | [3]; [17] 56% | [4]; at 1.2 µM 10% | [4]; at 3.7 µM 16% | [4]; at 11.0 µM 30% | [5]; [17] -31% | [5]; at 50.0 µM 45.5% | [6]; at 1.2 µM 9% | [6]; at 3.7 µM 30% | [6]; [17] 57% | [7]; at 1.2 µM 16% | [7]; at 3.7 µM 36% | [8]; at 1.2 µM 28% | [8]; at 3.7 µM 55% | [9]; at 1.2 µM 18% | [9]; at 3.7 µM 36% | [11]; at 1.2 µM 29%
